For 8 compounds, Potency and outcome results are on record in PubChem BioAssay (Tox21).

Inconclusive results are not listed. Calls of active or inactive are those of the source. Unless noted, calls come from the whole dose curve.

The nature of assay [1]: Nuclear factor erythroid 2-related factor 2/antioxidant responsive element (Nrf2/ARE) small molecule agonists: qHTS cell viability counter screen in human keratinocytes (AID 1919968; active = well fitted curve in the direction sought with a large enough effect in the repeat runs; an effect the other way counts as inactive or inconclusive; note: nearly all actives have a fitted effect of over 55% in size; note: potency is the fitted concentration of half-maximal effect). The essentials:
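CellTiter-Fluor fluorescence, read 1 h after reagent, gave viability in the same wells as the ARE-luciferase assay. KeratinoSens cells (1,500/well) had 23 h compound exposure at 37 C/5% CO2 following 5 h plating.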
Background: qHTS replaces the single test concentration by a dilution series.

In assay [2] the target is Gonadotropin-releasing hormone receptor (Homo sapiens) (UniProt P30968). Kind of assay: Human gonadotropin-releasing hormone receptor (GnRHR) small molecule agonists, calcium flux assay in GnRHR-HEK293 cells (AID 1920063). Note: nearly all actives have a fitted effect of over 35% in size. In short, it runs like this:
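Agonist mode: compounds at 15 concentrations, in triplicate, went onto calcium dye-loaded GnRHR-HEK293 cells. Intracellular calcium was then followed as 480/540 nm fluorescence at 1 s intervals over 3 min.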
(In general: Calcium flux is commonly read through the fluorescence of an indicator in the cells.)

Assay [3] concerns the target KiSS-1 receptor (Homo sapiens) (UniProt Q969F8). Kind of assay: Human kisspeptin (KISS1R) small molecule agonists, calcium flux assay in KISS1R-HEK293 cells (AID 1920064; active = well fitted curve in the direction sought with a large enough effect in the repeat runs; an effect the other way counts as inactive or inconclusive). The essentials:
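Agonist mode: intracellular calcium rise tracked at 1 s intervals over 3 min (480/540 nm) immediately after compound addition to dye-loaded KISS1R-HEK293 stable cells. Each compound tested at 15 concentrations in triplicate.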

Assay [4] is described as follows: G protein-coupled receptor (GPCR) small molecule agonists, calcium flux assay: HEK293 wild type cell line counter screen (AID 1920065). In short, it runs like this:
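Calcium flux counter screen: compound added in agonist mode at 15 concentrations in triplicate to dye-loaded parental HEK293 cells. Fluorescence (480/540) read kinetically for 3 min; ATP served as positive control.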

The nature of assay [5]: p53 small molecule agonists, cell-based qHTS assay with human liver microsomes (AID 1963577).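 Note: p53 response element beta-lactamase reporter cells with liver microsomes plus NADPH.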 In short, it runs like this: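 With metabolic activation: human liver microsomes (0.5 mg/mL final) plus NADPH (0.5 mg/mL final) added alongside compounds to p53RE-bla cells; 16 h 37 C exposure; beta-lactamase read by LiveBLAzer fluorescence.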
Assay [6] in a line: p53 small molecule agonists, cell-based qHTS assay with rat liver microsomes (AID 1963578). In short, it runs like this:
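Metabolic activation by rat liver microsomes and NADPH, each 0.5 mg/mL final, added right after compounds to p53RE-bla reporter cells (4,000/well, plated 5 h earlier). 16 h at 37 C, then LiveBLAzer substrate for 2 h at room temperature in the dark; fluorescence read-out.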

Assay [7] can be described thus: p53 small molecule agonists, cell-based qHTS assay with human liver microsomes: qHTS cell viability counter screen (AID 1963579). Note: nearly all actives have a fitted effect of over 45% in size. In short, it runs like this:
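Metabolic activation used human liver microsomes and NADPH, both 0.5 mg/mL final, over 16 hours at 37 C on p53RE-bla cells (4,000/well). Cytotoxicity measured by CellTiter-Glo luminescence, 30 min at room temperature.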

Assay [8] can be described thus: p53 small molecule agonists, cell-based qHTS assay: qHTS cell viability counter screen (AID 1963581). Note: nearly all actives have a fitted effect of over 45% in size. In short, it runs like this: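 Counter screen read by CellTiter-Glo luminescence (ATP content, 30 min at room temperature), run in the same wells as the beta-lactamase reporter read. HCT-116 p53RE-bla cells saw compounds for 16 h at 37 C.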
The target of assay [9] is 5-hydroxytryptamine receptor 2A (Homo sapiens) (UniProt P28223). Kind of assay: 5-hydroxytryptamine receptor 2A (HTR2A) small molecule antagonists, cell-based qHTS assay (AID 1963586). Note: nearly all actives have a fitted effect of over 45% in size. In short, it runs like this: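 CHO cells stably expressing human HTR2A were plated for 18 h at 37 C, then loaded with calcium dye for 1 h. Compounds were preincubated 5 min at room temperature before DOI (4 nM solution) was added. Kinetic fluorescence was read for 3 min.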

The target is the same in assay [10]. Kind of assay: 5-hydroxytryptamine receptor 2A (HTR2A) small molecule agonists, cell-based qHTS assay (AID 1963587). Note: nearly all actives have a fitted effect of over 30% in size. Note: potency is the fitted concentration of half-maximal effect. In short, it runs like this: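 Kinetic calcium-flux fluorescence (2 min, 1 sec intervals) after compound addition in agonist mode. HTR2A-CHO cells were cultured 18 h, then dye-loaded 1 h at 37 C.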
The target in assay [11] is Muscarinic acetylcholine receptor M1 (Homo sapiens) (UniProt P11229). Kind of assay: Cholinergic receptor muscarinic 1 (CHRM1) small molecule antagonists, cell-based qHTS assay (AID 1963588). Note: nearly all actives have a fitted effect of over 40% in size. Note: potency is the fitted concentration of half-maximal effect. In short, it runs like this: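 Compounds were tested at 15 concentrations in three independent runs. Dye-loaded CHRM1-CHO cells were exposed 5 min at room temperature before stimulation by acetylcholine added at 50nM. Intracellular calcium was read kinetically on FDSS for 3 min.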

Assay [12] shares this target. Kind of assay: Cholinergic receptor muscarinic 1 (CHRM1) small molecule agonists, cell-based qHTS assay (AID 1963589). Note: nearly all actives have a fitted effect of over 35% in size. The essentials: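 Agonist-mode calcium-flux screen: compounds at 15 concentrations, three independent runs, were pin-transferred onto dye-loaded human CHRM1-CHO cells. Fluorescence was then recorded kinetically every second over minutes.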
Assay [13] in a line: cAMP Responsive Elements (CRE) small molecule agonists, cell-based qHTS assay (AID 1963590). In short, it runs like this: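 Agonist mode: compound added to CRE-bla HEK 293T cells (2,000/well, 18 h after plating) for 3 h at 37 C/5% CO2. Reporter activity detected via FRET beta-lactamase substrate, 2 h room-temperature loading.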
Assay [14] is described as follows: cAMP Responsive Elements (CRE) small molecule antagonists, cell-based qHTS assay (AID 1963591; active = well fitted inhibition curve with a large enough effect in the signal ratio in the repeat runs, not every such curve was filed as active; the % refers to the signal ratio; note: potency is the fitted concentration of half-maximal effect). In short, it runs like this: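 Antagonist mode: compounds are added alongside the adenylyl cyclase activator NKH477 (0.25 uM final) to CRE-bla HEK293T cells for 3 h. LiveBLAzer FRET substrate, 2 h at room temperature, reports bla expression.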
The target in assay [15] is Beta-2 adrenergic receptor (Homo sapiens) (UniProt P07550). Kind of assay: Adrenergic beta2 receptor (ADRB2) small molecule antagonists, cell-based qHTS assay (AID 1963592). Note: series mostly up to about 92 µM; nearly all actives have a fitted effect of over 50% in size. The essentials:
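Assay format: CHO-ADRB2 cells, 18-20hr seeding at 37C/5% CO2, then compound plus 1nM isoproterenol agonist mix for 0.5hr RT. Homogeneous time-resolved fluorescence cAMP detection after 1hr, expressed as 665/615 nm ratio.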

Assay [16] has the same target. Kind of assay: Adrenergic beta2 receptor (ADRB2) small molecule agonists, cell-based qHTS assay (AID 1963593).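 Note: CHO cells stably overexpressing human ADRB2.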 The essentials:
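CHO cells stably over-expressing ADRB2 were plated overnight at 37C, then dosed with compounds plus a stimulation mix containing 100uM IBMX and 25uM Ro-20-1724 for 0.5hr at room temperature. cAMP was measured by HTRF competition, 1hr.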

Assay [17] has as its target D(2) dopamine receptor (Homo sapiens) (UniProt P14416). Kind of assay: Dopamine D2 receptor (DRD2) small molecule agonists, cell-based qHTS assay (AID 1963594). Note: nearly all actives have a fitted effect of over 35% in size. In short, it runs like this:
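cAMP accumulation in DRD2-HEK293 cells measured by HTRF after 1 h detection; compounds added 10 min before NKH477 (200nM […]) forskolin-analogue stimulation, 30 min at room temperature, with Ro20-1724 present at 0.1 mM final.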

A short description of assay [18]: p53 small molecule agonists, cell-based qHTS assay with rat liver microsomes: qHTS cell viability counter screen (AID 1963580). Note: nearly all actives have a fitted effect of over 45% in size. The essentials: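 Cytotoxicity counter screen: intracellular ATP read by CellTiter-Glo luminescence in the p53 reporter wells. HCT-116 p53RE-bla cells were treated for 16 h at 37 C alongside rat liver microsomes and NADPH, each 0.5 mg/mL final.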

Assay [19] is described as follows: p53 small molecule agonists, cell-based qHTS assay (AID 1963582; active = well fitted activation curve with a large enough effect in the signal ratio in the repeat runs, not every such curve was filed as active; the % refers to the signal ratio). In short, it runs like this:
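Read-out is beta-lactamase FRET fluorescence after 2 h at room temperature with LiveBLAzer B/G substrate. p53 response element-bla cells were treated 16 h at 37 C with compounds in DMSO, added 5 h after seeding.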

Assay [20] has as its target D(2) dopamine receptor (Homo sapiens) (UniProt P14416). Kind of assay: Dopamine D2 receptor (DRD2) small molecule antagonists, cell-based qHTS assay (AID 1963595; active = well fitted inhibition curve with a large enough effect in the signal ratio in the repeat runs, with a control signal flat; the % refers to the signal ratio; note: potency is the fitted concentration of half-maximal effect). The essentials: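 Antagonist mode in DRD2-HEK293 cells: after compound addition with 0.1 mM Ro20-1724, cells received quinpirole (12 nM) and NKH477 (200 nM) for 30 min at room temperature; HTRF cAMP read after 1 h detection.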

5-hydroxytryptamine receptor 2A (Homo sapiens), sequence (P28223 whole entry, looked up): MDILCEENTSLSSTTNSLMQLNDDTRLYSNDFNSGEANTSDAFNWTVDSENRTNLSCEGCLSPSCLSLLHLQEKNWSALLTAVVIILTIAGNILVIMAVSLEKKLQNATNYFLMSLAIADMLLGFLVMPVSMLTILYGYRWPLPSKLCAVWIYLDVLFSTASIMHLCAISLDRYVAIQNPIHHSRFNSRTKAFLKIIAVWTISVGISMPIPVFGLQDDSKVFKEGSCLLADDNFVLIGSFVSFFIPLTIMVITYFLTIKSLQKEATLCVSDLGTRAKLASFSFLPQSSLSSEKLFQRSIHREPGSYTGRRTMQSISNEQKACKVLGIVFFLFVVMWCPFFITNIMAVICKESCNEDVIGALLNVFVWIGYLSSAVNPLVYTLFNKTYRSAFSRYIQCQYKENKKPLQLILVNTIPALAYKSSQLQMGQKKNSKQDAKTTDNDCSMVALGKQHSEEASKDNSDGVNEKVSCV
D(2) dopamine receptor (Homo sapiens), sequence (P14416 whole entry, looked up): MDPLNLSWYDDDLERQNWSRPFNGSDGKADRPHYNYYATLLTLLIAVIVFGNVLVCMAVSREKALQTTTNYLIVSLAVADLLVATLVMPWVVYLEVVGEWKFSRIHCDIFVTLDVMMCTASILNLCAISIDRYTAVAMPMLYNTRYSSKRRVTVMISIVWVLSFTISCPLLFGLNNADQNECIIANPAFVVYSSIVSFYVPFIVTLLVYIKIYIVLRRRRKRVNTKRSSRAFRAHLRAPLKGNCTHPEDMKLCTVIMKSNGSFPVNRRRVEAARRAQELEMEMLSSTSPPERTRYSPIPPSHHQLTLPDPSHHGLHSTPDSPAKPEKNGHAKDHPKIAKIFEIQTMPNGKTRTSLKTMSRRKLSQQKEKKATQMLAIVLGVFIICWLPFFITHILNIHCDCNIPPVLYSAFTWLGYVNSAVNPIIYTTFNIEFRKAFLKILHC
Gonadotropin-releasing hormone receptor (Homo sapiens), sequence (P30968 whole entry, looked up): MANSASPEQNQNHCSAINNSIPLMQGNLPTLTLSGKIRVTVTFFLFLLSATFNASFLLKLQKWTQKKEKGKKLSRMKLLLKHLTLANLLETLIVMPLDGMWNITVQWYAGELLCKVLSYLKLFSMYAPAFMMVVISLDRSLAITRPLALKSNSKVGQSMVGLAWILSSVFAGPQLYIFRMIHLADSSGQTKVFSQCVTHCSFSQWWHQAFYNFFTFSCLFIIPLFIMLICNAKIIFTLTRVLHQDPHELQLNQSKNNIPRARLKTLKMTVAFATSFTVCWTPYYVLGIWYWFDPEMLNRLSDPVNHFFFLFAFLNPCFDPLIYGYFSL
Beta-2 adrenergic receptor (Homo sapiens), sequence (P07550 whole entry, looked up): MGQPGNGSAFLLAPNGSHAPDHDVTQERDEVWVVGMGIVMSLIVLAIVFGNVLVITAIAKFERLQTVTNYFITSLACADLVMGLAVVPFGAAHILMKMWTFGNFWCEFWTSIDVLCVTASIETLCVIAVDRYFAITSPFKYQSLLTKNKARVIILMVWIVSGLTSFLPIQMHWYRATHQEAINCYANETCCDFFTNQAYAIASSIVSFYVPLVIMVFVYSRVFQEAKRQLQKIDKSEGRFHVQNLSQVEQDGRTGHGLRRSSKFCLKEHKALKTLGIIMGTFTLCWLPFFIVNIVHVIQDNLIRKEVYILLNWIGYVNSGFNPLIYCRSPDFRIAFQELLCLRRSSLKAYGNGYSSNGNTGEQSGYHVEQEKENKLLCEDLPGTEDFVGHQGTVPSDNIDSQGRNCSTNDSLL
KiSS-1 receptor (Homo sapiens), sequence (Q969F8 whole entry, looked up): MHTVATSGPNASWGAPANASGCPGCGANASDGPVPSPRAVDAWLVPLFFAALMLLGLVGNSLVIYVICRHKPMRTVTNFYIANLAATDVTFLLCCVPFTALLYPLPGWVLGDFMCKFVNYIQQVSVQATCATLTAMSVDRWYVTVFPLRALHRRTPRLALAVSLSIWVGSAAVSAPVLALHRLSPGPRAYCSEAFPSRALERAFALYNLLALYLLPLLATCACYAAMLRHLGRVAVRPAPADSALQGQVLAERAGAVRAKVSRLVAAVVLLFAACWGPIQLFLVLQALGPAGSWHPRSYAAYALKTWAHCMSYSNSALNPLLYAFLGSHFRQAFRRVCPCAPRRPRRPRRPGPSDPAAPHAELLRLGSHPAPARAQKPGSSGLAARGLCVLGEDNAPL
Muscarinic acetylcholine receptor M1 (Homo sapiens), sequence (P11229 whole entry, looked up): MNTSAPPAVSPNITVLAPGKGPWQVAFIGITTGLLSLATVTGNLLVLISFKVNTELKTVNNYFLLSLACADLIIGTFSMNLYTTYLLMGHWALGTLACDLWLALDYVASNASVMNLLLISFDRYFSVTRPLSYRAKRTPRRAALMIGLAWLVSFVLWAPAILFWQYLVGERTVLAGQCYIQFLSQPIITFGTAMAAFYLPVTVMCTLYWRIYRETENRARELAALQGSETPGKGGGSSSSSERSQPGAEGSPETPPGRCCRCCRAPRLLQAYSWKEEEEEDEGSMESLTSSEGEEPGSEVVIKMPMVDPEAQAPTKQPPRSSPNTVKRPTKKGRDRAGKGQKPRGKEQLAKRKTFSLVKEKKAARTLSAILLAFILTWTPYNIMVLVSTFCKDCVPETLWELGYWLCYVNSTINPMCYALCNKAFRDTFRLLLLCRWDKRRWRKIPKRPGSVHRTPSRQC

Take `CCN(CC)CCNc1ccc(CNC=O)c2sc3ccc(OC)cc3c(=O)c12`: the Potency in [1] was 54.5 µM (active); in assay [10] it was 3.89 µM (active); in assay [11] it was 10.6 µM (active); in assay [14], 21.7 µM (active). Also, the Potency result in assay [2], in [5], in assay [6], in assay [7], in assay [8] and in assay [9] was “inactive” each time. Moreover, the Potency result in assay [12], in [13], in assay [15], in assay [16] and in assay [17] was “inactive” in each case. Moreover, the outcome in assay [3] and in assay [4] was inactive.

For the compound `CCOC(=O)[C@H](CCc1ccccc1)N[C@@H](C)C(=O)N1Cc2cc(OC)c(OC)cc2C[C@H]1C(=O)O`, the Potency entry in [1], in assay [2], in assay [5], in assay [7], in assay [18] and in [8] was “inactive” throughout. Further, the Potency result in assay [19], in [9], in assay [10], in assay [11], in [12] and in assay [17] was “inactive” in each case. In addition, the Potency entry in assay [20] is “inactive”. Moreover, the result in assay [3] and in assay [4] was inactive.

For the compound `CCCCCCCCC(C)=O`, the Potency result in assay [1], in assay [2], in [5], in assay [6], in assay [7] and in [8] was “inactive” each time. Besides, the Potency result in assay [19], in assay [9], in assay [10], in [11], in assay [12] and in assay [13] was “inactive” each time. In addition, the Potency entry in [14], in [15] and in assay [20] was “inactive” in each case. For the same compound, the outcome in [3] and in assay [4] was inactive.

As to `OCC(F)(F)F`, the Potency result in assay [1], in assay [2], in assay [5], in assay [6], in assay [18] and in assay [8] was “inactive” each time. Besides, the Potency result in [19], in assay [9], in [10], in assay [11], in [12] and in assay [13] was “inactive” in each case. For the same compound, the Potency entry in assay [14], in assay [15], in assay [17] and in assay [20] was “inactive” in each case. Also, the result in assay [3] and in assay [4] was inactive.

For the compound `CCCC(c1cc(C(C)(C)C)c(O)cc1C)c1cc(C(C)(C)C)c(O)cc1C`, the Potency in assay [1] was 6.94 µM (active); in [10], 9.89 µM (active); in assay [20] it was 24.6 µM (active). The Potency entry in assay [2], in [5], in [6], in assay [11], in assay [12] and in [15] was “inactive” each time. Also, in [17], the Potency entry was “inactive”. Further, the outcome in assay [3] and in assay [4] was inactive.

For the compound `OC[C@@H](O)[C@H](O)[C@@H](O)[C@@H](O)CO`, the Potency result in [1], in assay [2], in [5], in [6], in [7] and in assay [8] was “inactive” throughout. The Potency result in assay [14], in assay [15], in assay [16], in assay [17] and in assay [20] was “inactive” each time. The outcome in assay [3] and in assay [4] was inactive.

In the case of `CN(C)CCN1C(=O)c2ccccc2N(C)c2ccccc21`, the Potency entry in assay [1], in assay [2], in assay [5], in assay [6], in assay [7] and in [18] was “inactive” throughout. Moreover, the Potency entry in [19], in assay [10], in assay [12], in assay [14], in assay [15] and in [16] was “inactive” in each case. The Potency entry in assay [17] and in assay [20] was “inactive” in each case. Besides, the result in assay [3] and in assay [4] was inactive.

In the case of `c1ccc(C[P+](c2ccccc2)(c2ccccc2)c2ccccc2)cc1`, the Potency entry in assay [1], in assay [2], in assay [5], in assay [6], in [7] and in assay [9] was “inactive” each time. In addition, the Potency entry in assay [12], in assay [16] and in assay [17] was “inactive” each time. In addition, the result in assay [3] and in assay [4] was inactive. In addition, the Potency in assay [11] was 4.72 µM (active).
